TGFb SMAD3 inh: blocks TGF-b signaling; HepG2 CAGA-GFP TGF-b/SMAD3 reporter, GFP fluorescence, 18 h; TGF-beta stimulated, 500 pg/mL final; Potency, µM (top dose mostly 46.1 µM), for inactives: top-dose activity, negative = inhibition, actives largely listed as inhibitors; AID 588855; hit rate 1.2% among 410,000; further: potency means the concentration at half of the fitted maximal effect; on the % scale 0 is the no-effect control and ±100 the full control effect; nearly all actives have a fitted effect of over 65% in size
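TGF-beta reporter screen: HEPG2 CAGA-GFP, 1% FBS, 500 pg/mL TGF-beta final, 18 h; per-cell GFP summed per well; curves fitted and categorized by class.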
TDP1 inh: blocks human tyrosyl-DNA phosphodiesterase 1. recombinant TDP1, AlphaScreen DNA substrate cleavage. AID 485290. Potency, µM (doses to about 130 µM), inactives show at the highest dose activity change, negative = inhibition, most hits filed as inhibitors. hit rate 0.28% among 350,000. Q9NUW8; further: potency means the concentration at half of the fitted maximal effect; on the % scale 0 is the no-effect control and ±100 the full control effect; nearly all actives have a fitted effect of over 40% in size
Target sequence (Q9NUW8 whole entry, looked up): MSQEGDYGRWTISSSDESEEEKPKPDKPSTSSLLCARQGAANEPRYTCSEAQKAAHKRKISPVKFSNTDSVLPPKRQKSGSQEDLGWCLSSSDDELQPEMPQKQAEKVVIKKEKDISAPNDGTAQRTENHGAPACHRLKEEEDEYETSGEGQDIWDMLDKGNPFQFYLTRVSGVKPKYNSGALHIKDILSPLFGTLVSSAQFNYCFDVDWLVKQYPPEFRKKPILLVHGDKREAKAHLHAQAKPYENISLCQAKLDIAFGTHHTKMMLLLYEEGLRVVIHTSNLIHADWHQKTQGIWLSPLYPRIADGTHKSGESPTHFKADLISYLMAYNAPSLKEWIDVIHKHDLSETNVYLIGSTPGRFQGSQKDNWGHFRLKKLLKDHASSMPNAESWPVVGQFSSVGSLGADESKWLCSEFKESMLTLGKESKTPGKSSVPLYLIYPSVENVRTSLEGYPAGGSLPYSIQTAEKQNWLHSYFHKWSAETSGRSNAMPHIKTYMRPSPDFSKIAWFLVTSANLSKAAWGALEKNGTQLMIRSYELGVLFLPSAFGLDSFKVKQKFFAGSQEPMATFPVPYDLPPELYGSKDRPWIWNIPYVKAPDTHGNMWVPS
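Recombinant E. coli-expressed Tdp1 (1 nM) preincubated with compound 15 min at RT, then 5'-biotin/3'-phosphotyrosine-FITC DNA substrate (15 nM) added for 5 min. AlphaScreen beads (10 ug/ml) added, 10 min RT; tyrosine-FITC cleavage read as signal loss.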
TDP1 cell noCPT: qHTS for Inhibitors of human tyrosyl-DNA phosphodiesterase 1 (TDP1): qHTS in cells in absence of CPT; Potency, µM (series often up to 46.2 µM), for the others: at the top dose activity change, negative = growth inhibition, most hits filed as inhibitors; DT40 Tdp1-/- hTDP1 cells, no CPT, ATP luminescence, 48 h; hit rate 15% among 420,000; further: potency means the concentration at half of the fitted maximal effect; on the % scale 0 is the no-effect control and ±100 the full control effect; nearly all actives have a fitted effect of over 55% in size
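Chicken DT40 Tdp1-/- cells complemented with human TDP1, screened without camptothecin (DMSO vehicle only), 400 cells/well. Compounds pin-transferred, cells incubated at 37 °C for at least 48 hr. Growth read as ATP-dependent luminescence (CellTiter-Glo, 30 min at RT).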
IL-1B inflam inh: blocks inflammasome-driven IL-1 beta release. activity change, % at 57.5 µM. THP-1 LPS/ATP IL-1B secretion, AlphaLISA, 16 h; stronger effect = lower value. hit rate 4.7% among 360,000; in the data active means activity change below about -50%; inconclusive means mostly about -30% to -49%; further: on the % scale 0 is the no-effect control and ±100 the full control effect
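Secreted IL-1B measured by AlphaLISA bead assay after 16 h compound exposure of THP-1 cells; compounds (final up to 57.5 uM) added 1 h before LPS (250 ng/mL) and ATP (1.25 mM) stimulation; lower signal means less secretion.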
HepG2 tox-1: kills HepG2 cells in TGF-b inhibitor counter-screen; hit rate 0.76% among 410,000; Potency, µM (highest dose often 46.1 µM), inactives show top-dose activity change, negative = cytotoxicity, usual class: cytotoxic; HepG2 CAGA-GFP viability, ATP luminescence, 18 h; further: potency means the concentration at half of the fitted maximal effect
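CellTiter-Glo luminescence gave cytotoxicity after 18 hours at 37 degrees C. The cells were HepG2 CAGA-GFP in 1% FBS DMEM, stimulated with 500 pg/mL TGF-beta after compound addition. %Activity was normalised to no-cell wells (complete cell-killing) and DMSO (no toxicity), and curves were fitted and classified.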
TDP1 cell CPT: DT40-hTDP1 cell growth loss with CPT; hit rate 12% among 420,000; Potency, µM (highest dose often 46.2 µM), for the others: top-dose activity change, negative = growth inhibition, actives largely listed as inhibitors; chicken DT40 Tdp1-/-;hTDP1 cells + 20 nM CPT, ATP luminescence, 48 h; further: potency means the concentration at half of the fitted maximal effect; on the % scale 0 is the no-effect control and ±100 the full control effect; nearly all actives have a fitted effect of over 55% in size
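Chicken DT40 Tdp1-/- cells stably complemented with human TDP1 were seeded at 400 cells/well in medium containing 20 nM camptothecin, exposed to pin-transferred compounds, and grown at 37 °C for at least 48 hr. Viability was read as ATP luminescence.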
TGFb CAGA inh: TGF-b pathway inhibition, cherry-pick retest; shares compounds with TGFb SMAD3 inh; HepG2 CAGA-GFP TGF-b reporter, GFP fluorescence, 18 h; cells stimulated with TGF-beta, 500 pg/mL; Potency, µM (titrated, usually from 46.1 µM), for the others: at the highest dose activity, negative = inhibition, actives largely listed as inhibitors; hit rate 63% among 1,600; AID 720534; further: potency means the concentration at half of the fitted maximal effect; on the % scale 0 is the no-effect control and ±100 the full control effect; nearly all actives have a fitted effect of over 65% in size
HepG2 tox-2: HepG2 cytotoxicity, TGF-b inhibitor counterscreen; shares compounds with TGFb SMAD3 inh; Potency, µM (titrated, usually from 46.1 µM), for the others: top-dose activity, negative = cytotoxicity, actives largely listed as inhibitors; hit rate 27% among 1,600; HepG2 CAGA-GFP viability, ATP luminescence, 18 h; cells stimulated with TGF-beta, 500 pg/mL; further: potency means the concentration at half of the fitted maximal effect; on the % scale 0 is the no-effect control and ±100 the full control effect; nearly all actives have a fitted effect of over 70% in size
CCL64 TGFb inh: TGF-b inhibition, CCL64 orthogonal assay | shares compounds with TGFb SMAD3 inh | CCL64 CAGA-GFP reporter, TGF-b stimulated, GFP fluorescence, 18 h | Potency, µM (top dose mostly 46.1 µM), inactives show at the top dose activity, negative = inhibition, most hits filed as inhibitors | hit rate 41% among 1,600; further: potency means the concentration at half of the fitted maximal effect; nearly all actives have a fitted effect of over 65% in size
COP TGFb inh: blocks TGF-b signaling in HepG2 COP reporter; HepG2 COP-GFP TGF-b reporter, GFP fluorescence, 18 h; cells stimulated by added recombinant TGF-beta; shares compounds with TGFb SMAD3 inh; Potency, µM (top dose mostly 46.1 µM), inactives show at the highest dose activity, negative = inhibition, usual class: inhibitors; hit rate 3% among 1,600; further: potency means the concentration at half of the fitted maximal effect; nearly all actives have a fitted effect of over 70% in size
Starred values were filed as active, the others as inactive; ? = inconclusive; nt = not tested or not shown; ! = not active in a repeat; [ ] = another dose, or the depositor's remark. Hits are enriched below; roughly 19% of the tested compounds scored in any of these assays. Unless noted, the call rests on the fitted dose curve; in most records, active means well fitted curve in the direction sought with a large enough effect; inconclusive means small, poorly fitted or top-dose-only effect, or another doubt; inactive means no such curve, though single readings can be large; an effect the other way counts as inactive or inconclusive.

SMILES | TGFb SMAD3 inh | TDP1 inh | TDP1 cell noCPT | IL-1B inflam inh | HepG2 tox-1 | TDP1 cell CPT | others
O=C(CNC(=O)c1ccccc1Cl)Nc1ccc(Br)cc1C(=O)c1ccccc1 | -17.0% | 3.4% | 18.4µM* | 0.6 | -16.4% | 18.4µM*
CN1CC[C@@]2(CCCN(C(=O)c3ccco3)C2)C1 | nt | nt | 2.4% | nt | nt | 2.8%
COC(=O)C1=C(c2ccc(F)cc2OCc2ccccc2)C[C@@H]2CC[C@H]1N2C(=O)NCCc1ccc(F)cc1 | ? | -0.2% | 20.6µM* | ? | -6.2% | ?
c1cc(CN2CCC3(CCNCC3)CC2)ccn1 | nt | nt | -2.3% | nt | nt | -0.6%
CCCCn1c(=O)c(C(=O)NCc2ccccc2OC)c(O)c2ccccc21 | 7.9% | nt | ? | 0.0 | 4.8% | ?
Cc1ccc(Cn2cccc(C(=O)Nc3nc4ccc(C)cc4s3)c2=O)cc1 | -9.6% | 5.2% | -11.2% | nt | -22.3% | -12.9%
CCOC(=O)c1c(C)n(Cc2ccccc2)c2ccc(OCC(O)Cn3nc(C)cc3C)cc12 (stereo not drawn) | 14.1µM* | 10.3%[56.1 µM] | ? | ? | -9.8% | ? | TGFb CAGA inh=20.6µM*;HepG2 tox-2=?;CCL64 TGFb inh=14.6µM*;COP TGFb inh=40.2%
COC(=O)C1=C(c2ccc3ccccc3c2)C[C@@H]2CC[C@H]1N2C(=O)NCc1ccc(F)cc1 | ? | 0.9% | 16.4µM* | -6.8 | 5.6% | ?
CCCCCCCCN1C(=O)[C@H](CC(=O)N2CCCCC2)C[C@@]2(C(=O)OCC)CCCC=C12 | nt | nt | 5.8µM* | ? | nt | 7.31µM*
O=C1NCN(c2ccccc2)C12CCN(C(c1ccccc1OC(F)(F)F)c1nnnn1-c1ccc3c(c1)OCCO3)CC2 (stereo not drawn) | ? | nt | ? | ? | 4.6% | ?
CCOC(=O)[C@]12Cc3cc(C)ccc3[C@H]1N(CCC(=O)OC)C(=O)c1cc(OC)ccc12 | nt | nt | 8.2µM* | -124.0* | nt | 10.3µM*
COc1ccc(C(=O)O[C@H]2CC[C@@]3(C)C4CCC5[C@]6(O)C[C@H](O)[C@@]7(O)C(CN8C[C@@H](C)CC[C@H]8[C@@]7(C)O)[C@]6(O)C[C@@]53O[C@@]42O)cc1OC (stereo partly drawn) | nt | 6.1% | -26.7%[21.1 µM] | nt | nt | 0.8%[21.1 µM]
Cc1ccc(-c2nc3ccccc3c(=O)n2-c2cccc(O)c2)cc1 | -16.3% | 2.4% | 8.2µM* | 28.8 | -14.5% | 2.31µM*
CC(C)(C)n1nnnc1C(c1cccs1)N1CCC2(CC1)C(=O)NCN2c1ccccc1 (stereo not drawn) | -20.0% | nt | ? | -17.0 | -4.4% | -19.4%
CC[C@H]1CN2CCc3cc(OC)c(OC)cc3C2C[C@@H]1C[C@H]1NCCc2cc(OC)c(OC)cc21 (stereo partly drawn) | -108.9% | nt | 0.0082µM* | -107.6* | -19.7% | 0.13µM* | TGFb CAGA inh=0.0517µM*;HepG2 tox-2=2.91µM*;CCL64 TGFb inh=0.0731µM*;COP TGFb inh=35.5%
COc1nc(C)nc(Cl)c1NC1=NCCN1 | 4.7% | -0.2% | 5.5% | -7.2 | -16.5% | 5.3%
CC1CN(c2ccccn2)C(C)CN1C(=O)C(O)(c1ccccc1)c1ccccc1 (stereo not drawn) | -2.2% | nt | 23.1µM* | 4.3 | 10.8% | 29.1µM*
COC(=O)[C@H]1[C@@H](c2ccccc2)[C@@]2(c3ccccc3)Oc3ccccc3[C@@]1(O)[C@@H]2O | nt | 3.7%[21 µM] | nt | nt | nt | nt
O=C1NCN(c2ccccc2)C12CCN(C(c1cc3ccccc3o1)c1nnnn1C1CCCCC1)CC2 (stereo not drawn) | 10µM* | nt | ? | ? | -110.6% | ? | TGFb CAGA inh=18.4µM*;HepG2 tox-2=?;CCL64 TGFb inh=23.1µM*;COP TGFb inh=?
CC(=O)OC(C)(C)/C=C/C(=O)C(C)(O)C1[C@H](O)C[C@@]2(C)C3CC=C4C(CC[C@@H](O)C4(C)C)[C@]3(CO)C(=O)C[C@]12C (stereo partly drawn) | ? | nt | 0.0103µM* | -98.1* | -17.0% | 0.0184µM*
O[C@H]1CCCC[C@H]1N1CCC(c2ccccc2)CC1 | nt | -6.1%[56.1 µM] | -4.3% | nt | nt | -7.7%
CC(C)C[C@H](NC(=O)[C@H](Cc1ccccc1)NC(=O)CNC(=O)[C@H](C)NC(=O)[C@@H](N)Cc1ccc(O)cc1)C(=O)O | nt | 8.5% | -11.5%[4.12 µM] | nt | nt | 2.4%[4.12 µM]
CCC[CH2][Sn]([Cl])([Cl])[Cl] | nt | 4.2% | nt | nt | nt | nt
CCOC(=O)c1c(C=O)c2ccccc2n1Cc1ccccc1F | -16.5% | nt | ? | 8.0 | -5.4% | -11.8%
C[C@@H]1CC([C@H](O)CC2CC(=O)NC(=O)C2)C(=O)[C@@H](C)C1 (stereo partly drawn) | nt | 13.4% | nt | nt | nt | nt
CC[C@@]1(C(=O)OC)N[C@H](CN(C)C(=O)c2ccc(C(C)(C)C)cc2)[C@@H]2C(=O)N(Cc3ccccc3)C(=O)[C@@H]21 | -2.9% | 2.1% | 16.4µM* | -20.0 | -4.1% | ?
CCC(C)C1NC(=O)C(NC(=O)C(CC(C)C)N(C)C(=O)C2CCCN2C(=O)C(C)O)C(C)OC(=O)C(Cc2ccc(OC)cc2)N(C)C(=O)C2CCCN2C(=O)C(CC(C)C)NC(=O)[C@H](C)C(=O)[C@H](C(C)C)OC(=O)CC1O (stereo partly drawn) | -103.6% | nt | 0.0291µM* | -100.4* | -2.1% | 0.0366µM*
Cc1cc(C)cc(-n2c(=O)[nH]c3ccccc3c2=O)c1 | 13.2% | 5.9% | ? | nt | 4.1% | 18.4µM*
Cc1c(C=O)c2ccccc2n1Cc1ccccc1F | 1.12µM* | -3.6% | -17.3% | 2.5 | -40.5% | 6.6%

From PubChem BioAssay
